Most compounds without a hit are left out; they make up all but 27% or so of the library.
CYP2C19 act – activators of human cytochrome P450 2C19 | 96,000 tested, under 10 active | activation factor at 5 µM | recombinant CYP2C19, luciferin-H EGE luminescence; stronger effect = higher value; 0 = fully inhibited enzyme, 1 = untreated enzyme | P33261 | AID 1025;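 active = activation factor of at least 2 at 5 µM in the primary screen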;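 also: 0 = wells with 2.5 mM tranylcypromine and 1 = vehicle-only wells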
Target sequence (P33261 whole entry, looked up): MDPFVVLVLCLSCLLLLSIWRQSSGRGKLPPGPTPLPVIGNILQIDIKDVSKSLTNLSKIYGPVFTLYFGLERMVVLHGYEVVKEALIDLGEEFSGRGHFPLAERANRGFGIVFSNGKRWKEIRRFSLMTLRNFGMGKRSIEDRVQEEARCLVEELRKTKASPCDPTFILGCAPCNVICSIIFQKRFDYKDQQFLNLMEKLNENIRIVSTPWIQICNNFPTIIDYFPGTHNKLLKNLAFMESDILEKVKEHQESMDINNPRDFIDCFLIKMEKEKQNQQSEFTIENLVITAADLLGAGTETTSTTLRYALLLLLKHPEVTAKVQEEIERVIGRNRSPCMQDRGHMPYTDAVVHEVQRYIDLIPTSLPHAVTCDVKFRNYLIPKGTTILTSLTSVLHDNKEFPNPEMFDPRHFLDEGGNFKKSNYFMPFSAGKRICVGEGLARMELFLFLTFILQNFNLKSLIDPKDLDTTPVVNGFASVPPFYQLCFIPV
CYP2C9 inhib – human CYP2C9 inhibition | inhibition, % at 5 µM | CYP2C9 Supersomes, luciferin-H conversion, luminescence | AID 777 | hit rate 20% among 96,000;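 active = blocking of liver enzyme CYP2C9 beyond about 50% at 5 µM, limit read from the data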
CYP2C19 inhib – blocks human cytochrome P450 2C19. P33261. CYP2C19 Supersomes, luciferin-H EGE luminescence, 30 min. inhibition, % at 5 µM. hit rate 21% among 96,000. AID 778;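 active = CYP2C19 inhibition above a set limit at 5 µM in the primary screen, cut at about 50% in these data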;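 also: plate controls were negative control wells for no effect and 2.5 mM tranylcypromine positive control for full effect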
CYP2C9 act – CYP2C9 (human) activation. P11712. recombinant CYP2C9, luciferin-H conversion, luminescence; stronger effect = higher value; factor 1 = untreated enzyme, 0 = blocked. activation factor at 5 µM. hit rate 1.4% among 96,000;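 active = activation factor of 2 or more for CYP2C9 at a 5 µM dose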;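 also: 0 = sulfaphenazole-blocked wells and 1 = vehicle-only wells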
Cav3 T inh – inhibitors of human Cav3.2 T-type calcium channel | O95180 | Cav3.2-expressing cells, Fluo-4 calcium fluorescence FDSS; stronger effect = lower value | B-score at 10 µM | hit rate 4% among 100,000 | AID 449739;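 active = single-dose well whose peak fluorescence ratio is a statistical outlier from its plate by either plate-standardised score or position-corrected B-score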
Active calls of the source: *; . = no result given.

SMILES	CYP2C19 act	CYP2C9 inhib	CYP2C19 inhib	CYP2C9 act	Cav3 T inh
CCN1CCN(C(c2ccccc2)c2sc3nc(C)nn3c2O)CC1 (configuration not stated)	.	.	.	.	-0.048
CN(c1ccc(OCc2nnc(-c3ccccc3)o2)cc1)S(=O)(=O)c1ccccc1	0.1	98*	94*	0	-3.5
O=C(NCCCN1CCc2ccccc2C1)C1CCN(S(=O)(=O)N2CCCC2)CC1	0.9	10	12	0.9	1.2
O=C(O)c1ccccc1NCN1C(=O)C2CC=C(Cl)CC2C1=O (configuration not stated)	1	2	3	1	0.57
O=C(O)c1cc2nc(C3CC3)cc(C(F)(F)F)n2n1	1.1	-13	-9	1.1	0.28
CCC(c1nnnn1Cc1ccco1)N(Cc1ccccc1OC)Cc1cc2cc(C)ccc2[nH]c1=O (configuration not stated)	0.5	51*	49	0.5	-2.9
CCOC(=O)C1=C(C)NC(=O)NC1c1cc2c(cc1Br)OCO2 (configuration not stated)	.	.	.	.	0.72
N#Cc1nc(Cc2ccccc2)oc1N1CCN(c2ccccc2)CC1	0.7	38	32	0.6	-4.8*
Cc1ccnc(SCCn2c(N3CCC(C)CC3)nc3c2c(=O)n(C)c(=O)n3C)n1	.	.	.	.	0.2
CCC(CO)NCc1ccc2c(c1)n(C)c(=O)n2C (configuration not stated)	1.1	-11	-11	1.1	0.25
COc1ccc(NC(=O)C(NC(=O)c2ccccc2)C(C)C)cc1 (configuration not stated)	0.9	11	12	0.9	0.43
CCOC(=O)C(C)S(=O)(=O)c1ccc(C(F)(F)F)cn1 (configuration not stated)	0.5	1	54*	1	1.1
CCOC(=O)C1CCN(Cc2ccc(F)c(Br)c2)CC1	0.4	50	63*	0.5	-0.051
NC(=O)c1cc(-c2ccccc2)sc1NC(=O)Cc1ccc(S(=O)(=O)N2CCOCC2)s1	0.9	52*	14	0.5	-0.46
FC(F)(F)c1nnc2sc(-c3cccs3)nn12	1	2	4	1	0.24
CCOC(=O)c1[nH]c(C)c(C(=O)NCc2ccc(C)cc2)c1C	0.8	28	19	0.7	-0.52
O=C(/C=C/c1cccs1)Nc1nc(-c2ccccc2)cs1	0.3	85*	70*	0.2	0.022
CCc1nnc(NC(=O)c2ccc(S(=O)(=O)NCC(C)C)cc2)s1	1	-5	-2	1	-0.16
COCCN1C(=O)N[C@@H](c2ccc(Br)cc2)C(C(C)=O)=C1C	.	.	.	.	-1
Cc1cccc(N2CCN(C(=O)NCc3ccc(Cl)cc3)CC2)c1	.	.	.	.	-9.6*
O=C(c1ccccc1)N1CCN(Cc2ccccc2Br)CC1	0	76*	98*	0.2	-0.96
O=C(CSc1nc2ccccc2c(=O)[nH]1)NCc1ccc(Cl)cc1	0.8	51*	18	0.5	.
O=C(Nc1ccc2oc(=O)ccc2c1)c1cccnc1	.	.	.	.	0.31
CCOC(=O)c1cc(CNC(=O)c2c(C)oc3c2CCCC3)c(C)o1	0.8	18	16	0.8	0.37
Cc1ccccc1N1CCN(CCN2C(=O)CC(=C3c4ccccc4-c4ccccc43)C2=O)CC1	.	.	.	.	-0.28
SMILES	CYP2C19 act	CYP2C9 inhib	CYP2C19 inhib	CYP2C9 act	Cav3 T inh
CCOc1ccc(NC(=O)CN2CCN(CC(=O)Nc3cccc(F)c3)CC2)cc1	0.7	19	27	0.8	0.72
Cc1cc(/C=C(\C#N)C(=O)NCc2ccco2)c(C)[nH]1	.	.	.	.	-0.0083
O=C(Nc1cccc(Cl)c1)NC1(C(=O)NCc2cccs2)CCCCC1	1	42	-3	0.6	-0.61
CCSc1sccc1C1C(C#N)=C(N)N(c2cccnc2)C2=C1C(=O)CC(C)(C)C2 (configuration not stated)	0.3	60*	74*	0.4	2.8
CCc1sc(N(C(=O)Cc2ccccc2)c2ccc(F)cc2)nc1-c1ccccc1	0.1	51*	86*	0.5	-5.3*
CCCOC(=O)c1ccc(-n2nnnc2SCC(=O)N2CCCCC2)cc1	0.5	38	46	0.6	-0.63
CCOc1ccc(OCC)c(S(=O)(=O)NCc2ccc3c(c2)OCO3)c1	0	92*	100*	0.1	-1.5
CCc1ccc(-c2nc(CN3CCC(C(=O)NCc4ccccc4OC)CC3)c(C)o2)cc1	0.8	-10	21	1.1	-8.6*
COc1ccccc1NS(=O)(=O)c1ccc(NC(=O)c2nc3nc(C)cc(C(F)F)n3n2)cc1	0.7	61*	26	0.4	-0.18
COC(=O)C(CCSC)NC(=O)CNS(=O)(=O)c1ccc(Cl)cc1 (configuration not stated)	0.8	22	21	0.8	0.036
Cc1cc(NC(=O)c2ccc(NC(=O)C(C)Oc3ccccc3)cc2)no1 (configuration not stated)	.	.	.	.	-0.044
COc1ccccc1NS(=O)(=O)c1cccc(C(=O)OCC(=O)Nc2cc(C)on2)c1	0.6	38	40	0.6	-4.8*
COC(=O)c1cc(OC)c(OC)cc1NC(=S)N1CCN(C)CC1	0.4	3	65*	1	0.79
CC1(C)Cc2c(cnn2-c2ccccc2)C(=O)/C1=N\NC(=O)c1ccccc1	0.8	17	17	0.8	0.71
N#C/C(=C(/O)c1ccco1)c1nc2ccccc2s1	0.9	37	7	0.6	-2.7
Cc1nn(Cc2ccccc2)c(C)c1NC(=O)c1cc(-c2cccs2)on1	0.7	63*	28	0.4	-4.8*
O=C1c2ccccc2S(=O)(=O)N1Cc1nc2ccccc2s1	0.1	40	86*	0.6	-1.4
N#Cc1nc(COc2cccc(Cl)c2)oc1NCc1ccco1	0.5	85*	50*	0.2	-1.9
Cc1[nH]c(=O)[nH]c(=O)c1CSc1nnc(CCCCCNC(=O)OC(C)(C)C)o1	1	-5	2	1	0.29
O=C(c1noc2c1CCCC2)N1CCCCC1	0.8	9	20	0.9	0.39
N#Cc1c(-c2ccccc2)c(-c2ccccc2)nn(CC(=O)NNC(=O)Nc2ccccc2)c1=O	0.7	53*	25	0.5	.

Bioassay records deposited in PubChem BioAssay by several laboratories.
